This is a sample that favours compounds with a hit; in the whole collection about 6.1% have one here.
MMP-13 inhibitor: inhibitors of human MMP13 | hit rate 0.07% among 65,000 | MMP-13 fTHP FRET cleavage, Mca fluorescence | P45452 | AID 570 | inhibition, % at 4 µM;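 active = inhibition above the mean of compound-free control plate wells plus 3 SD, cut at about 14% in these data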
Cdc25B block: inhibitors of human Cdc25B phosphatase; AID 368; recombinant Cdc25B, OMFP fluorescence Ex485/Em525; P30305; hit rate 0.1% among 65,000; inhibition, %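 (compounds tested at 10 µM final in the well)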; in the data active = inhibition above about 50%
Target sequence (P30305 whole entry, looked up): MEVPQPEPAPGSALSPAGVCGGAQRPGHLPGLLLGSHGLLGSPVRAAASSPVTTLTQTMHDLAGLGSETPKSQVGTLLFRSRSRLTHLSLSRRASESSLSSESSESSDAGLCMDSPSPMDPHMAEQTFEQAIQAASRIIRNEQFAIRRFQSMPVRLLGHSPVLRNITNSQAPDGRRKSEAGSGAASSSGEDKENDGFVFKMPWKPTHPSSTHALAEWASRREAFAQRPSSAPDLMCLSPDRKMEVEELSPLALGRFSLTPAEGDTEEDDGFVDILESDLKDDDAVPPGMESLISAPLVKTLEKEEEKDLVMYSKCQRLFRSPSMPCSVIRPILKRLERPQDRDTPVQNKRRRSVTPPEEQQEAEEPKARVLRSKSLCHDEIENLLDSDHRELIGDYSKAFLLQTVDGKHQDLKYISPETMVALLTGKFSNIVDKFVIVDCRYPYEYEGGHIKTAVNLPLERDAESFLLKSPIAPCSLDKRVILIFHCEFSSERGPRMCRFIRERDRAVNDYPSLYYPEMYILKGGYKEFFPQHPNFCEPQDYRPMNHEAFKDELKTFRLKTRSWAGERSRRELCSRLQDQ
MKP-1 inh: human dual specificity phosphatase 1 inhibition; inhibition, %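 (compounds tested at a single concentration somewhere between 10 and 100 µM)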; P28562; recombinant MKP-1, OMFP hydrolysis fluorescence; hit rate 0.15% among 65,000; AID 374;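 active = inhibition above about 50%, limit read from the data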
M1 ag: agonists of M1 muscarinic receptor; CHO-M1 cells, Fluo-4 calcium fluorescence, agonist mode; hits give high values; B-score at 10 µM; hit rate 3% among 64,000; AID 626;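 active = fluorescence rise, raw or as B-score row- and column-corrected plate score, outside the 99.7% band of its plate's samples, either direction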
Hsp90 block: displaces geldanamycin probe from tumor Hsp90; P07900; inhibition, % at 30 µM; NCI-N417 lysate Hsp90, Cy3B-geldanamycin FP displacement; hit rate 0.35% among 64,000; AID 429;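 active = inhibition above 50%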
M1 antagonist: antagonists of rat M1 muscarinic receptor; hit rate 3.4% among 64,000; P08482; AID 628; B-score at 10 µM; CHO-M1 cells, Fluo-4 calcium, ACh EC80 antagonist mode; hits give low values;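 active = calcium fluorescence response, raw or row-and-column corrected B-score, differing from the plate sample mean either way at a set confidence level, mostly lower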
Redox H2O2 0p5DTT: redox cycling H2O2 generation, Cdc25B counter-screen. EC50, µM. hit rate 50% among 30. shares compounds with Cdc25B block. cell-free redox cycling H2O2 generation, 0.5 mM DTT; in the data active = EC50 below about 30 µM
Redox 1 DTT: redox cycling H2O2 generation, Cdc25B counter-screen; cell-free redox cycling H2O2 generation, 1 mM DTT; EC50, µM; 30 tested, under 10 active; shares compounds with Cdc25B block; in the data active = EC50 below about 50 µM
Redox H2O2: redox cycling H2O2 generation, MKP probe counter-screen | 60 tested, under 10 active | EC50, µM | DTT, phenol red/HRP | shares compounds with MKP-1 inh; call rule not given here
Of the large screens only hits and unclear results are named; the others gave an inactive call (follow-up assays come after a bar, where shown).

Cn1cc(C(=O)NCN2CCCCC2)c2ccccc21	none
CCn1c(SCC(=O)c2ccc(O)c(O)c2)nnc1-c1ccccc1OC	Hsp90 block 67.1
Cn1c(CSc2nc3ccc(Br)cc3[nH]2)nc2ccccc21	none
CC1CCCN(Cc2nc3c(c(=O)n(C)c(=O)n3C)n2CCCc2ccccc2)C1 (configuration not stated)	M1 ag 2.35
Cc1cccc(Cn2c(SCCN3CCCCC3)nc3c2c(=O)[nH]c(=O)n3C)c1	M1 antagonist -3.58
O=C(O)CC1C(=O)NCCN1Cc1ccc(F)c(F)c1 (configuration not stated)	M1 antagonist 1.44
CCOCCn1c(CN2CCCCC2C)nc2c1c(=O)n(C)c(=O)n2C (configuration not stated)	M1 antagonist -3.17
Cn1c(CSc2nnc(SCc3ccccc3)s2)nc2ccccc21	Cdc25B block 73.9
CCOC(=O)/C(C#N)=C1/C=CN(C)C(C)=N1	none
COc1ccccc1Nc1cc(C(=O)NCCCN2CCOCC2)c2ccccc2n1	none
C=CCn1c(SCC(=O)c2ccc(O)c(O)c2)nnc1-c1ccccc1OC	Hsp90 block 71.0
CCSc1nnc(NC(=O)NC(CC)(C(F)(F)F)C(F)(F)F)s1	M1 ag 5, M1 antagonist -1.39
O=C1Cc2ccccc2C(=O)N1CCc1ccccc1	Cdc25B block 58.6 | Redox H2O2 0p5DTT inactive | Redox 1 DTT inactive
CCCNc1nc2c(c(=O)[nH]c(=O)n2C)n1CCC(C)C	none
CCOC(=O)CCc1nc2ccccc2[nH]c1=O	none
Nc1cc(C(=O)O)ccc1Nc1ccc(F)c(F)c1	none
CCCn1nnc(NC(=O)c2cc(Br)cc(Br)c2OC)n1	MKP-1 inh 50.3
COc1ccc2cc(CN(CC3COCCO3)S(=O)(=O)c3ccccc3)c(=O)[nH]c2c1 (configuration not stated)	none
COc1ccc(S(=O)(=O)NC(CC(=O)N2CCc3ccccc32)c2ccco2)cc1 (configuration not stated)	none (no result: M1 ag, M1 antagonist)
COc1ccc(S(=O)(=O)Cc2ccc(C(=O)NCCCN(C)c3ccccc3)o2)cc1	none
O=C(CSc1nnc(NC(=O)CN2CCOCC2)s1)Nc1ccccc1	none
COc1nc(OC/C(N)=N/O)nc(N2CCOCC2)n1	Cdc25B block 65.5
Nc1cc(Cl)c(NC2=NCCN2)c(Cl)c1	none (no result: MMP-13 inhibitor, Cdc25B block, MKP-1 inh, M1 ag, M1 antagonist)
Oc1ccc(-c2onc(C(F)(F)F)c2-c2cscn2)c(O)c1	Hsp90 block 64.6
CCCCC(=O)Nc1ccc(C(=O)N2CCN(c3ccccc3OC)CC2)cc1	M1 antagonist 3.35
O=C(NCCN1C(=O)CCC1=O)c1ccncc1	none
O=C(NCc1ccccn1)c1ccc(Cn2cc(Br)cn2)o1	M1 antagonist 2.32
O=C(O)C1Nc2c(O)cccc2C2C=CCC12 (configuration not stated)	Cdc25B block 55.6 (no result: M1 ag, M1 antagonist) | Redox H2O2 0p5DTT inactive | Redox 1 DTT inactive
Cn1c(=O)oc2cc(S(=O)(=O)N3CCCc4ccccc43)ccc21	none
CC1CCCN(Cc2nc3c(c(=O)n(C)c(=O)n3C)n2CCc2ccccc2)C1 (configuration not stated)	M1 ag 2.26
O=C(NC1(O)C(=O)c2ccccc2C1=O)c1ccccc1	Cdc25B block 96.4, MKP-1 inh 62.2, Hsp90 block 73.4 | Redox H2O2 0p5DTT 28.6 | Redox 1 DTT inactive | Redox H2O2 inactive
CC(C)(C)C(=O)N=C1SC2CS(=O)(=O)CC2N1c1ccc2c(c1)OCO2 (configuration not stated)	none
CSC1=Nc2sc3c(c2C2=NCCN12)CCCC3	M1 antagonist -11.2
O=C(NCc1ccc2c(c1)OCO2)C1CC(=O)N(c2ccc(O)cc2)C1 (configuration not stated)	none
COC(=O)N1CC(=O)N(OC)C1c1ccc(Cl)cc1Cl (configuration not stated)	none
CC(C)N(C(=O)C1CC(=O)OC12CCCCC2)C(C)C (configuration not stated)	none (no result: MMP-13 inhibitor, Hsp90 block)
CC(C)CNC(=O)C1CC(=O)OC12CCCCC2 (configuration not stated)	M1 antagonist 2.06

Compound activity: PubChem BioAssay, several laboratories
